The record followed here is PubChem BioAssay (NCI).

What all share (assay): NCI-60 one-dose screen, 48 h (100 = growth as untreated, 0 = no growth, -100 = all killed)
Holding throughout (details): 10 µM unless noted

In assay [1] the test system is SK-MEL-2 melanoma.
Assay [2] deals with EKVX NSCLC.
Assay [3] relates to SN12C renal.
Assay [4] relates to UO-31 renal.
In assay [5] the test system is TK-10 renal.
Assay [6] has as its system ACHN renal.
In assay [7] the test system is CAKI-1 renal.
In assay [8] the test system is A498 renal.
Assay [9] concerns CCRF-CEM leukemia.
The subject of assay [10] is MOLT-4 leukemia.
Assay [11] relates to SR leukemia.
In assay [12] the test system is OVCAR-8 ovarian.
In assay [13] the test system is OVCAR-5 ovarian.
Assay [14] concerns OVCAR-4 ovarian.
For assay [15], the system named is SK-OV-3 ovarian.
The test system of assay [16] is IGROV1 ovarian.
Assay [17] deals with OVCAR-3 ovarian.
Assay [18] relates to HS 578T breast.
For assay [19], the system named is NCI/ADR-RES ovarian.

Compounds without any hit were thinned out: in the full panel of roughly 83,000, 20% have a hit.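 Interpretation: 100, growth as untreated; towards 0, rising growth inhibition; 0, no net growth; 0 to -100, cell death. Compounds scoring below 10 were considered active.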 A number with no mark means an inactive call. Active and inactive are the calls of the source.

For the compound `N#Cc1cccc(NC(=O)c2cc(-c3ccc(F)cc3F)ccc2O)c1`, the growth is -6.68% (active) in assay [1]; 89.4% in [2]; 4.26% (active) in [3]; -11.4% (active) in [4]; 21.9% in assay [5]; 7.33% (active) in assay [6]. Further, the growth in assay [7] was 3.62% (active); in assay [8], -33.2% (active); in [9], 27.4%; in assay [10], 11.8%; in assay [11], 12.8%; in assay [12] it was 16.8%. Also, the growth in assay [13] is 36.8%; in assay [14] it was 22.1%; in assay [15] it was 6.59% (active); in assay [16], 29%; in assay [17] it was 1.29% (active); in assay [18] it was 16%. Also, in [19], the growth was 4.93% (active).

On to `CCc1cccc2c1S/C(=C/c1ccc(Cl)cc1)C2=O`, for which the growth in [1] was 105%; in assay [2] it was 95%; in [3], 90.5%; in assay [4], 70.7%; in assay [5] it was 170%; in assay [6], 91.3%. The growth in assay [7] is 87.3%; in assay [8], 113%; in [9], 98%; in assay [10] it was 88.8%; in assay [11], 79%; in assay [12], 101%. Moreover, the growth was 100% in [13]; 93.5% in assay [14]; 85.7% in [15]; 65.6% in [16]; 104% in assay [17]; 88% in assay [18]. Besides, the growth in [19] is 101%.

With `Nc1nn(C(=O)Nc2ccc(Cc3ccccc3)cc2)c2ccc(Cl)cc12`, the growth in assay [1] was 68.7%; in assay [2], 70%; in assay [3] it was 64.2%; in assay [4], 43.5%; in assay [5], 79.7%; in [6], 39.9%. Besides, the growth in [7] is 44%; in assay [8], 106%; in [9], 74%; in [10], 25.6%; in assay [11] it was 71.7%; in [12] it was 72.5%. Besides, the growth in assay [13] is 55.7%; in assay [14] it was 54.3%; in assay [15], 91%; in [16] it was 76.2%; in assay [17], 76.7%; in assay [18], 92.1%. In addition, in [19], the growth was 67%.

For the compound `Cc1cccc2c3c(sc12)C(c1ccc(F)cc1)C(C#N)=C(N)O3` (configuration not stated), the growth in assay [1] was 50.1%; in [2] it was 52.6%; in assay [3], 25.2%; in assay [4], 36.7%; in assay [5] it was 78.8%; in assay [6], 24.8%. For the same compound, the growth was -0.939% (active) in [7]; 4.47% (active) in [8]; 13.8% in [9]; 12.5% in assay [10]; 9.36% (active) in assay [11]; 18.9% in assay [12]. Also, the growth in [13] was 25.9%; in [14] it was 60.8%; in [15], 60.7%; in assay [16] it was 20.6%; in assay [17] it was 3.36% (active); in assay [18] it was 28.7%. Further, the growth in [19] was 12%.

For the compound `NCCNc1nc2ccccc2c2c(=O)c3cccc(F)c3sc12`, the growth is 102% in assay [1]; 74.1% in [2]; 47.5% in assay [3]; 40.7% in assay [4]; 71.7% in assay [5]; 34.2% in assay [6]. In addition, the growth was 39.6% in assay [7]; 59.7% in assay [8]; 34.5% in assay [9]; 7.98% (active) in assay [10]; 12.3% in assay [11]; 46.5% in [12]. The growth in assay [13] is 81.8%; in assay [14], 48.3%; in [15], 78.8%; in [16], 48%; in assay [17], 53.1%; in [18] it was 67.6%. Also, the growth in assay [19] is 53.9%.

Take `Cn1cc(-c2cc3ncnc(Nc4ccc(CC(=O)Nc5cc(C(C)(C)C)nn5C)cc4)c3s2)cn1`: the growth is 22.3% in [1]; 84.6% in assay [2]; 26.4% in assay [3]; 28.8% in assay [4]; 56.5% in [5]; 25.9% in assay [6]. Also, the growth in assay [7] is 19.3%; in assay [8], -7.97% (active); in [9], 13.7%; in assay [10], 16.7%; in [11], 8.15% (active); in [12], 35.9%. For the same compound, the growth is 102% in [13]; 28.1% in [14]; 29.3% in assay [15]; 28.9% in assay [16]; 61.4% in [17]; 32.3% in assay [18]. The growth in [19] was 101%.

As to `COc1cc2cc(Oc3ccc(NC(=O)Nc4cc(C(F)(F)F)cc(C(F)(F)F)c4)cc3)c(C)nc2cc1OCCN1CCOCC1`, the growth in assay [1] was 32.9%; in assay [2], 21.4%; in assay [3] it was 8.87% (active); in assay [4], 20.1%; in assay [5], 53.6%; in [6], 5.89% (active). The growth in assay [7] was 15.3%; in assay [8], 40.7%; in [9] it was 9.65% (active); in assay [10], 8.21% (active); in [11], -34.9% (active); in assay [12] it was 17.2%. The growth in assay [13] was 46.6%; in [14], 17.9%; in assay [15], 22.7%; in assay [16] it was 33.5%; in assay [17] it was 9.29% (active); in [18], 60.6%. For the same compound, the growth in assay [19] was 9.17% (active).

With `CC1=C(C)C(=O)C(Nc2cccc(C(=O)OC(C)(C)C)c2)=C(Br)C1=O`, the growth in assay [1] was 106%; in assay [2], 103%; in [3], 85.7%; in assay [4] it was 71.6%; in assay [5] it was 122%; in assay [6] it was 87.5%. Moreover, the growth is 96.4% in assay [7]; 87.3% in assay [8]; 8.53% (active) in assay [9]; 12.5% in [10]; 15.9% in assay [11]; 92.4% in assay [12]. Further, the growth in [13] was 99.9%; in assay [14] it was 88.8%; in assay [15] it was 93.2%; in assay [16] it was 86.7%; in [17] it was 77.7%; in assay [18] it was 92.8%. For the same compound, in assay [19], the growth is 94.7%.
